PubChem BioAssay AID588689 (Southern Research Specialized Biocontainment Screening …, 2011)
In all, about 340,000 compounds went through this assay and about 1,000 (0.29%) were called active. No stated cut-off is given here; in the data, inconclusive means inhibition above about 29% without an active follow-up result; inactive means below that. The list is a sample of the results. Measured potencies and affinities stand elsewhere.

Biological target: Genome polyprotein (Dengue virus type 2 (strain 16681-PDK53)) (UniProt P29991)
Sequence (P29991 whole entry, looked up): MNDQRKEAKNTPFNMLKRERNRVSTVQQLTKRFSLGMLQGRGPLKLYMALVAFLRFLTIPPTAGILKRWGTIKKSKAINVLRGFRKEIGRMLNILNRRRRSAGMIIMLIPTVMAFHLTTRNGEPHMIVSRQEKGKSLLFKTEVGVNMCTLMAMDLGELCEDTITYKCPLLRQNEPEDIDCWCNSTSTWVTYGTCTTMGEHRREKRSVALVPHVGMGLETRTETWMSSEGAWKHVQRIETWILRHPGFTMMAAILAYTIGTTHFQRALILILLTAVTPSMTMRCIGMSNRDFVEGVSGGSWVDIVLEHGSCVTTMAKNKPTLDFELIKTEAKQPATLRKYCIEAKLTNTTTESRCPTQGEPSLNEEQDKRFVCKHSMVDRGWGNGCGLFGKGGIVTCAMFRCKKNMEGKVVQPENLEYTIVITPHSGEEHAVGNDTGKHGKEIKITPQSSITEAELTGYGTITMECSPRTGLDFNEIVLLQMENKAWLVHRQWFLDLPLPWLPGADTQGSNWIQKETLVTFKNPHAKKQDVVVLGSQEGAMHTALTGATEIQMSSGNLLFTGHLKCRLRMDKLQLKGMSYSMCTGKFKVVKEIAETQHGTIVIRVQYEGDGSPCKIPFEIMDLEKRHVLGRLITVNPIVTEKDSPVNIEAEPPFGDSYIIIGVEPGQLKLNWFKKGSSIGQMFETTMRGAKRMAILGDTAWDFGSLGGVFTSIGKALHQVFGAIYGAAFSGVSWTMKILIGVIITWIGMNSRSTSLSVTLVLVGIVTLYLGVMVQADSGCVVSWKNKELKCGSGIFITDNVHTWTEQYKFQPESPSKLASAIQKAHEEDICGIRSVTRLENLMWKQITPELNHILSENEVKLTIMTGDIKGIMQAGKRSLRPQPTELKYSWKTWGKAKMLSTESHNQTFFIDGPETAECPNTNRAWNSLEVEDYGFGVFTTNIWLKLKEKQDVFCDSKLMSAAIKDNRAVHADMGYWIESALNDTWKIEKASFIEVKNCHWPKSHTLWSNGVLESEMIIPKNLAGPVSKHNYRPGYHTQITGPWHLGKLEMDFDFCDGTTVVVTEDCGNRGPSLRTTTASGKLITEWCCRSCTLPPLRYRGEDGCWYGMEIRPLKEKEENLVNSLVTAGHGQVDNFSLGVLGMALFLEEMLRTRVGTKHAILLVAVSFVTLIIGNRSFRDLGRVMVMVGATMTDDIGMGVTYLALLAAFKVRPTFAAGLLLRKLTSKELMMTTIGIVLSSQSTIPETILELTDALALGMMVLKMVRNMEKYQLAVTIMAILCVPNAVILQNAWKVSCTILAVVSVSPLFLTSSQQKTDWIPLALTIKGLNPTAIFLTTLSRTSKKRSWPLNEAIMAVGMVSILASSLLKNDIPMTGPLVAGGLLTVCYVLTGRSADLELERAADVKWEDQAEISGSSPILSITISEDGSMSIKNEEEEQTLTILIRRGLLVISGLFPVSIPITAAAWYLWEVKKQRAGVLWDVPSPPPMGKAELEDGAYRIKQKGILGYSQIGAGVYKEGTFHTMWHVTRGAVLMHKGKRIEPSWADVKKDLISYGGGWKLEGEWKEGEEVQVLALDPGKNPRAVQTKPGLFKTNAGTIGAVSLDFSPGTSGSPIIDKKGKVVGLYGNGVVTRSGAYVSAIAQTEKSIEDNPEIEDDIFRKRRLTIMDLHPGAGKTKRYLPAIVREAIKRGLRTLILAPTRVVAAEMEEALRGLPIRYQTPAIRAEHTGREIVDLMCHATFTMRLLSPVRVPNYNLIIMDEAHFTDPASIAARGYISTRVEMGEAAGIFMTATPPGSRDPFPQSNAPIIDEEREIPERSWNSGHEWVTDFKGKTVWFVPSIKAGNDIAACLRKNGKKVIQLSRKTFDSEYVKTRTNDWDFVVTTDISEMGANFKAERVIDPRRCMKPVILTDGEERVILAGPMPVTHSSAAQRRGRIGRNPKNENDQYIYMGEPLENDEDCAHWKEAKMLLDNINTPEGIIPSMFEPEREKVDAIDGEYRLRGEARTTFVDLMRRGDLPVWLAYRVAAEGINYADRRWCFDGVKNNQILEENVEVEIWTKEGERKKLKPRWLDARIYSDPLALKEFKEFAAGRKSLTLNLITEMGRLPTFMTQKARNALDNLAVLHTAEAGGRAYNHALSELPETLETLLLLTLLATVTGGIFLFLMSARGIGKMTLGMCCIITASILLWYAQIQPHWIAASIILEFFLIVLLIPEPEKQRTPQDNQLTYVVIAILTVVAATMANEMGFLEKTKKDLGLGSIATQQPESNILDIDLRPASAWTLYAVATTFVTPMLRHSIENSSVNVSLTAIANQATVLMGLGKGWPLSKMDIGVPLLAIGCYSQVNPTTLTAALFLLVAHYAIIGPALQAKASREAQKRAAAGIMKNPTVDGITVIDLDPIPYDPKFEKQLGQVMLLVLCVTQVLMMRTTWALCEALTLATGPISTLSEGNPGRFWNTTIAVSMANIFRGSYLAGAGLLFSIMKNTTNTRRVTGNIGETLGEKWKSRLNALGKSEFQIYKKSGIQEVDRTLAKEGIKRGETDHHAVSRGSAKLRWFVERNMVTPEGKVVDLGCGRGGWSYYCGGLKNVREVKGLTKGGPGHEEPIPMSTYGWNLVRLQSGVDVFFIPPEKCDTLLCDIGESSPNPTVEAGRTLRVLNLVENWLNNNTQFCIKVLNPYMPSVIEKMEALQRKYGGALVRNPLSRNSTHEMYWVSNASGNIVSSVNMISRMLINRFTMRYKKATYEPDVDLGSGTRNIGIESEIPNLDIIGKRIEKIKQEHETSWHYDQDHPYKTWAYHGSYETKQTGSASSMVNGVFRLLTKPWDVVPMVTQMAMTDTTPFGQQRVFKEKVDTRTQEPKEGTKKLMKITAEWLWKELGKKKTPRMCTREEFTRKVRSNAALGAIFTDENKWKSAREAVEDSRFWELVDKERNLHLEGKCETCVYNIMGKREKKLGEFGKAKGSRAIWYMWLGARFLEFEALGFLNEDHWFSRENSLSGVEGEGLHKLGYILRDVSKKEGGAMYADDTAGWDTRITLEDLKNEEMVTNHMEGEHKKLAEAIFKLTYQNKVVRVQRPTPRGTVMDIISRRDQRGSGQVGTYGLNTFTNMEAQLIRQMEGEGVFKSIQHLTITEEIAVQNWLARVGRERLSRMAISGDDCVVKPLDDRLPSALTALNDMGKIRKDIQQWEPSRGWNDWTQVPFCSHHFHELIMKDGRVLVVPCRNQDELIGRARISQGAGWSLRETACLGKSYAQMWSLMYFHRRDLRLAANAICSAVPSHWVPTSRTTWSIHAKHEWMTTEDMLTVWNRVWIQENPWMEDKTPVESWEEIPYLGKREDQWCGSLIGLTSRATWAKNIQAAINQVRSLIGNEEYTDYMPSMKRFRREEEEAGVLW
Test: Dengue-2 NS5 methyltransferase inhibitors, primary screen, biochemical, confirmation dose response (AID 588689)
Conditions: Dengue-2 NS5 methyltransferase capping enzyme assay, at 25 µM, stronger effect = higher value
[1] = measured here: pilot screen replicate inhibition

SMILES | inhibition | inhibition [1] [%]
O=C(Nc1ccc(C(F)(F)F)cc1)c1csc(-c2ccncc2)n1 | -2.96% (inactive) | 
CSc1nsc(SC)c1NC(=O)N1CCCC1 | -1.61% (inactive) | 
O=C(O)c1cc(-c2ccc(/C=C3\NC(=O)N(c4ccc(Cl)cc4)C3=O)o2)ccc1Cl | 13.8% (inactive) | 
O=C(O)c1cc(-c2ccc(/C=C3\NC(=O)N(c4ccccc4)C3=O)o2)ccc1Cl | 3.09% (inactive) | 
Cc1ccc(N2NC(=O)/C(=C/c3ccc(-c4ccc(Cl)c(C(=O)O)c4)o3)C2=O)cc1 | 15.4% (inactive) | 
C#CCN1C(=O)S/C(=C\c2ccc(-c3ccc(Cl)c(C(=O)O)c3)o2)C1=O | 2.31% (inactive) | 
Cc1cn([C@H]2C[C@H](O)[C@@H](CNC(=O)CNC(=O)CN)O2)c(=O)[nH]c1=O | 2.27% (inactive) | 
CCOc1ccc2nc(N/C(N)=N/S(=O)(=O)c3ccc(C)cc3)nc(C)c2c1 | -2.74% (inactive) | 
Cc1ccc(NC(=O)CC(=O)c2ccccc2)cc1C | -1.66% (inactive) | 
C[C@H](NC(=O)c1ccccc1Cl)C(=O)OC(C(=O)Nc1cc(C(F)(F)F)ccc1Cl)c1ccccc1 (some centres not stated) | 6.11% (inactive) | 
Oc1ccccc1N=N/C(=N/Nc1ccccc1O)c1ccccc1 | 6.32% (inactive) | 
O=C(O)c1cc(S(=O)(=O)Nc2ccccc2C(=O)O)ccc1O | 24.8% (inactive) | 
Cc1cccc(NC(=O)c2cc(NC(=O)C3CCCCC3C(=O)O)ccc2N2CCOCC2)c1 (configuration not stated) | 3.25% (inactive) | 
CC(=O)Nc1ccc(N2CCCCC2)c(C(=O)Nc2cccc(C)c2)c1 | 1.3% (inactive) | 
Cc1cnc(C(=O)OCc2nc3ccsc3c(=O)[nH]2)cn1 | -4.41% (inactive) | 
Cc1ncc(CN2CCCC(C(=O)Nc3ccc(-c4ccco4)cc3)C2)cn1 (configuration not stated) | -25.6% (inactive) | 
O=C1C(=C(O)c2ccccc2)C(=O)c2ccccc21 | 12.9% (inactive) | 
O=C1C(=O)c2ccc(-c3ccccc3)cc2-c2ccccc21 | -10.1% (inactive) | 8.18
COc1ccccc1-n1cc(-c2ccccc2)c2c(=S)nc[nH]c21 | 7.35% (inactive) | 
COc1ccc(NC(=O)CCCc2ccccc2)cc1OC | -7.95% (inactive) | 

SMILES | inhibition | inhibition [1] [%]
CC(=O)NC(CC(=O)OCC(=O)c1ccc(NC(=O)CC(C)C)cc1)c1ccccc1 (configuration not stated) | -7.74% (inactive) | 
O=C(O)c1cccc(NC2=C(n3nnc4ccccc43)C(=O)c3ccccc3C2=O)c1 | 0.29% (inactive) | 
O=C(O)c1cccc(NC2=C(N3CCOCC3)C(=O)c3ccccc3C2=O)c1 | 15% (inactive) | 
O=S(=O)(Nc1ccc2cn[nH]c2c1)c1ccc(Cl)cc1 | -2.71% (inactive) | 
Cc1ccc(NC2=C(Cl)C(=O)c3ccccc3C2=O)cc1 | -0.64% (inactive) | 
O=C1C(Cl)=C(NCCCO)C(=O)c2ccccc21 | -6.93% (inactive) | 
O=C1C(Cl)=C(Nc2ccccc2)C(=O)c2ccccc21 | 5.85% (inactive) | 
CCNC1=C(Cl)C(=O)c2ccccc2C1=O | 6.43% (inactive) | 
O=C1C(Cl)=C(Nc2ccc(O)cc2)C(=O)c2ccccc21 | 27.1% (inactive) | 
CCOC(=O)CSc1nnc(-c2cccs2)n1-c1ccccc1 | -7.23% (inactive) | 
COc1ccc(C)cc1NC(=O)NNC(=O)c1ccoc1C | 5.8% (inactive) | 
COc1cccc(NC(=O)CN2CCC(NC(=O)c3ccccc3C)CC2)c1 | -2.2% (inactive) | 
Cc1cccc(NC2=C(NCCO)C(=O)c3ccccc3C2=O)c1 | 1.45% (inactive) | 
Cc1ccc(NC2=C(NC(=O)c3ccccc3)C(=O)c3ccccc3C2=O)cc1Cl | 26.9% (inactive) | 
C=CCOc1ccc(/C=C/C(=O)OCC(=O)NCCCc2ccccc2)cc1 | 0% (inactive) | 
Cn1c(NC(=O)c2ccc(C(C)(C)C)cc2)cc(=O)n(C)c1=O | 2.78% (inactive) | 
O=C(c1cccnc1)N1CCN(CCCc2ccccc2)CC1 | -7.9% (inactive) | 
O=C(O)CCN1C(=O)/C(=C\c2cccc(OCc3ccccc3)c2)SC1=S | 40.6% (inactive) | 
COc1ccc(/C=C2/SC(=S)N(CCC(=O)O)C2=O)cc1 | 4.79% (inactive) | 
COc1cccc(/C=C2\SC(=S)N(CCC(=O)Nc3ccc(O)cc3)C2=O)c1 | 3.49% (inactive) | 

SMILES | inhibition | inhibition [1] [%]
Cc1ccc(NC(=O)COc2cccc(/C=C3\SC(=S)N(CCC(=O)O)C3=O)c2)cc1Cl | 0.88% (inactive) | 
O=C(COC(=O)c1cc(S(=O)(=O)N2CCOCC2)ccc1F)NCc1ccc2c(c1)OCO2 | -7.39% (inactive) | 
C/C(CCc1ccccc1)=N/NC(=O)C(=O)NC(C)c1ccccc1 (configuration not stated) | -9.31% (inactive) | 
CCc1cc(C(=O)Cc2cnn(-c3ccccc3)c2)c(O)cc1O | 5.45% (inactive) | -6.54
O=C(c1cnn(-c2ccccc2)c1)c1ccccc1O | 4.45% (inactive) | 
O=C(Cc1ccc(Br)cc1)Nc1nc2ccccc2[nH]1 | 3.24% (inactive) | 
COc1cccc(C(=O)N/N=C/c2ccc(OC)c(COc3ccccc3C(N)=O)c2)c1 | 3.25% (inactive) | 
C=CCn1c(SCC(=O)NC(=O)NCCC)nnc1C1CCCCC1 | 3.46% (inactive) | 
O=C1c2ccccc2CCC12OC2c1ccc([N+](=O)[O-])cc1 (configuration not stated) | -3.43% (inactive) | 
CCSc1nc2cc(OC)c(OC)cc2c(=O)n1CC | 2.71% (inactive) | 
CCn1c(SCC(N)=O)nnc1-c1ccc(OC)c(OC)c1 | -2.41% (inactive) | 
CCOc1ccc(-c2cn(-c3ccc(OC)cc3)c(SC)n2)cc1 | -2.59% (inactive) | 
COc1cccc(C(c2c(O)nc(SC)n(C)c2=O)c2c(O)nc(SC)n(C)c2=O)c1 | 16.2% (inactive) | -1.21
COc1ccc(C(c2c(O)nc(SC)n(C)c2=O)c2c(O)nc(SC)n(C)c2=O)cc1O | -4.46% (inactive) | 
CCOc1ccc(C(=O)CSc2nnc(C3CC3)n2C)cc1 | -4.8% (inactive) | 
COCCn1c(C)nnc1SCC(=O)NNC(=O)c1ccc(Br)cc1 | -3.23% (inactive) | 
O=C(ONC(=O)C1C2C=CC(C2)C1C(=O)NOC(=O)c1ccccc1)c1ccccc1 (configuration not stated) | -1.55% (inactive) | 
O=C(CC1SCCNC1=O)Nc1ccccc1Cl (configuration not stated) | 0% (inactive) | 
COc1ccccc1C(=O)NCC(=O)N/N=C/c1cn[nH]c1-c1ccccc1 | -1.82% (inactive) | 
